The source of these data is PubChem BioAssay AID2202241 (National Center for Advancing Translational Sciences (NCATS), 2025).

Activity calls are given as the source filed them. How the calls were made is not given here. Square brackets hold non-standard residues; d marks the D form. Peptide text beside a SMILES is read from it. * marks the point of attachment. Dolaproine = CO[C@@H]([C@@H]1CCCN1)[C@@H](C)C(=O)O; Dil = CC[C@H](C)[C@H](NC)[C@@H](CC(=O)O)OC; NMe2Val = CC(C)[C@@H](C(=O)*)N(C)C; X1 = C[C@@H](N*)[C@@H](O)c1ccccc1; NMeV = CN[C@H](C(=O)O)C(C)C

This experiment can be described thus: Identification of antibody-drug conjugate (ADC) payloads which are substrates of ATP-binding cassette drug efflux transporters: cell line panel data. To be noted: 99 cancer cell line panel, CellTiter-Glo viability, 48 h; hits give low values. The text has this: Antibody-drug conjugates (ADCs) feature an antibody recognizing a specific protein joined to a potent toxic payload. Numerous antibody-drug conjugates have received FDA approval; however, clinical resistance arises. Resistance mechanisms include decreased expression or mutation of the antibody target, impaired payload release, or increased expression of ATP-binding cassette (ABC) efflux transporters associated with multidrug resistance. We therefore sought to characterize the activity of ADC payloads across a broad set of cancer cell lines. We performed a high-throughput screen with 27 common ADC payloads against a panel of 99 cell lines to assess sensitivity to various payloads. Duocarmycin DM and PNU-159682 were exquisitely toxic across the panel of cancer cell lines of varying origins. These findings highlight the potentially broad applicability of Duocarmycin DM and PNU-159682 as ADC payloads in future ADC development.
Compounds were sourced from Levena Biopharma (San Diego, CA), Selleck Chem (Houston, TX), ChemieTek (Indianapolis, IN), or Microsource Discovery Systems (Gaylordsville, CT). Cell line sources and culture conditions were as follows: CAL-27 (ATCC: CRL-2095) and Hs 766T (ATCC: HTB-134) were grown in DMEM media +10% FBS. RKO (ATCC: CRL-2577), A-427 (ATCC: […]), BT-20 (ATCC: HTB-19), Detroit562 (ATCC: CCL-138), HARA-B (Cytion: 300465), PA-1 (ATCC: CRL-1572), TCCSUP (ATCC: […]), UM-UC-3 (ATCC: CRL-1749), and WI-38 (ATCC: CCL-75) were grown in EMEM media +10% FBS. AGS (ATCC: CRL-1739) was grown in F12K media +10% FBS. JJN-3 (DSMZ: ACC 541) was grown in IMDM media +20% FBS. 769-P (ATCC: CRL-1933), 786-O (ATCC: CRL-1932), A-375 (ATCC: CRL-1619), A-431 (ATCC: CRL-1555), A-549 (ATCC: CCL-185), A2780 (Cytion: 300491), ACHN (ATCC: CRL-1611), BT-474 (ATCC: HTB-20), BT-549 (ATCC: HTB-122), CCRF-CEM (ATCC: CCL-119), Daudi (ATCC: CCL-213), HaCaT (Cytion: 300493), HCC38 (ATCC: CRL-2314), HCC827 (ATCC: CRL-2868), HCT15 (ATCC: CCL-225), HEL 92.1.7 (ATCC: TIB-180), Hs 352.Sk (ATCC: CRL-7250), Hs578T (ATCC: HTB-126), HT-1080 (ATCC: CCL-121), HuCC-T1 (Riken Bioresource Center: RCB1960), HuP-T3 (DSMZ: ACC 259), HuP-T4 (DSMZ: ACC 223), IM-9 (ATCC: CCL-159), JJ012 (Gift: Karina Galoian (University of Miami)), JM-1 (ATCC: CRL-10423), K-562 (ATCC: CCL-243), Kasumi-3 (ATCC: CRL-2725), KMS-12-BM (DSMZ: ACC 551), LOUCY (ATCC: CRL-2629), LoVo (ATCC: CCL-229), MCF-7 (ATCC: HTB-22), MDA-MB-231 (ATCC: HTB-26), MDA-MB-436 (ATCC: HTB-130), MDA-MB-468 (ATCC: HTB-132), MIA PaCa-2 (ATCC: CRL-1420), MM1.R (ATCC: CRL-2975), MM1.S (ATCC: CRL-2974), NALM-6 (ATCC: CRL-3273), NCI-H1299 (ATCC: CRL-5803), NCI-H1355 (ATCC: CRL-5865), NCI-H1395 (ATCC: CRL-5868), NCI-H1437 (ATCC: CRL-5872), NCI-H2122 (ATCC: CRL-5985), NCI-H2170 (ATCC: CRL-5928), NCI-H226 (ATCC: CRL-5826), NCI-H23 (ATCC: CRL-5800), NCI-H322M (NIH: NCI-60), NCI-H460 (ATCC: HTB-177), NCI-H522 (ATCC: CRL-5810), NCI-H929 (ATCC: CRL-3580), NIH 3T3 (ATCC: CRL-1658), OCI-M2 (DSMZ: ACC 619), OPM-2 (DSMZ: ACCC 50), OVCAR-3 (ATCC: HTB-161), OVCAR-4 (Gift: Phil Lorenzi MD Anderson), OVCAR-8 (Gift: Phil Lorenzi MD Anderson), Panc 10.05 (ATCC: CRL-2547), PANC-1 (ATCC: CRL-1469), Pfeiffer (ATCC: CRL-2632), PL45 (ATCC: CRL-2558), PSN1 (ATCC: CRL-3211), Raji (ATCC: CCL-86), RD (Gift: Mari Yohe NCI), RPMI-8226 (ATCC: CRM-CCL-155), RS4;11 (ATCC: CRL-1873), SK-BR-3 (ATCC: HTB-30), SK-MEL-28 (ATCC: HTB-72), SMS-CTR (Gift: Mari Yohe NCI), SNU-16 (ATCC: CRL-5974), SU-DHL-8 (ATCC: CRL-2961), SU.86.86 (ATCC: CRL-1837), SW1990 (ATCC: CRL-2172), SW403 (ATCC: CCL-230), SW480 (ATCC: CCL-228), SW579 (ATCC: HTB-107), T-47D (ATCC: HTB-133), T24 (ATCC: HTB-4), and U-937 (ATCC: CRL-1593.2) were grown in RPMI +10% FBS. U266B1 (ATCC: TIB-196) were grown in RPMI +15% FBS. ME-1 (ATCC: HB-119), MOLM-13 (DSMZ: ACC 554), AMO1 (DSMZ: ACC 538), MOLP-8 (DSMZ: ACC 569), MV4-11 (ATCC: CRL-9591), PL-21 (DSMZ: ACC 536), and L-363 (DSMZ: ACC 49) were grown in RPMI +20% FBS. […]
(In general: Cellular ATP, detected with luciferase, serves as a proxy for viable cell number.)
In the case of `COc1cc2cc(C(=O)N3C[C@@H](CCl)c4c3cc(O)c3ccccc43)[nH]c2c(OC)c1OC`, the viability AUC is 654 (active).

Take `COc1cccc2c1C(=O)c1c(O)c3c(c(O)c1C2=O)C[C@@](O)(C(=O)CO)CC3OC1CC(N2CCOC(OC)C2)C(O)C(C)O1` (stereo partly specified): the viability AUC was 666 (active).

Turning to `CC[C@H](C)[C@@H]([C@@H](CC(=O)N1CCC[C@H]1[C@H](OC)[C@@H](C)C(=O)N[C@H](C)[C@@H](O)c1ccccc1)OC)N(C)C(=O)[C@@H](NC(=O)[C@H](C(C)C)N(C)C)C(C)C`, the viability AUC is 699 (active).

As to `CC[C@H](C)[C@@H]([C@@H](CC(=O)N1CCC[C@H]1[C@H](OC)[C@@H](C)C(=O)N[C@H](C)[C@@H](O)c1ccccc1)OC)N(C)C(=O)[C@@H](NC(=O)[C@@H](NC)C(C)C)C(C)C` (H-[NMeV]V[Dil][Dolaproine]-X1), the viability AUC is 816 (active).

Consider `CC[C@H](C)[C@@H]([C@@H](CC(=O)N1CCC[C@H]1[C@H](OC)[C@@H](C)C(=O)N[C@@H](Cc1ccccc1)C(=O)O)OC)N(C)C(=O)[C@@H](NC(=O)[C@H](C(C)C)N(C)C)C(C)C` (NMe2Val-V[Dil][Dolaproine]F-OH), for which the viability AUC was 932 (active).

With `COc1cc2cc(c1Cl)N(C)C(=O)C[C@H](OC(=O)C(C)C)[C@]1(C)O[C@H]1[C@H](C)[C@@H]1C[C@@](O)(NC(=O)O1)[C@H](OC)C=CC=C(C)C2`, the viability AUC is 756 (active).

With `COc1cc2cc(c1Cl)N(C)C(=O)C[C@H](OC(=O)[C@H](C)N(C)C(=O)CCS)[C@]1(C)OC1[C@H](C)C1C[C@@](O)(NC(=O)O1)[C@H](OC)/C=C/C=C(\C)C2` (stereo partly specified), the viability AUC is 817 (active).

Take `CC[C@H](C)[C@@H]1NC(=O)CNC(=O)[C@H]2Cc3c([nH]c4cc(O)ccc34)S(=O)C[C@H](NC(=O)CNC1=O)C(=O)N[C@@H](CC(N)=O)C(=O)N1C[C@H](O)C[C@H]1C(=O)N[C@@H]([C@@H](C)[C@@H](O)CO)C(=O)N2` (stereo partly specified): the viability AUC was 992 (active).

On to `CC[C@H](C)[C@H](NC(=O)[C@H]1CCCCN1C)C(=O)N(C)[C@H](C[C@@H](OC(C)=O)c1nc(C(=O)O)cs1)C(C)C`, for which the viability AUC was 982 (active).

On to `CC[C@H](C)[C@H](NC(=O)[C@H]1CCCCN1C)C(=O)N(C)[C@H](C[C@@H](OC(C)=O)c1nc(C(=O)N[C@@H](Cc2ccccc2)C[C@H](C)C(=O)O)cs1)C(C)C`, for which the viability AUC was 793 (active).

As to `COc1cc2cc(c1Cl)N(C)C(=O)C[C@H](OC(=O)[C@H](C)N(C)C(=O)CCC(C)(C)S)[C@]1(C)OC1[C@H](C)C1C[C@@](O)(NC(=O)O1)[C@H](OC)/C=C/C=C(\C)C2` (stereo partly specified), the viability AUC was 777 (active).
